Experimental data: PMC5540273 (PLoS ONE, 2017)
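Also: KINOMEscan kinase panel screen.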

The compounds below were run on EPHB3. Settings: concentration: 1 μM,replicates: in singlicate; n = 1.
With CC(C(=O)NC1CCN(c2ccnc(Nc3ccc(F)cc3)n2)C1)c1ccc(Cl)cc1 (stereo not drawn) [GSK1379713] the “%Inh” value was 0%.
With COC(=O)Nc1nc2cc(Oc3ccc(NC(=O)Nc4cc(C(F)(F)F)ccc4Cl)cc3)ccc2[nH]1.Cl [GW697465] the “%Inh” value was 10%.
With Cn1ccc2ncnc(Oc3ccc(NC(=O)Nc4cccc(C(F)(F)F)c4)c(F)c3)c21 the “%Inh” value was 74%.
O=c1[nH]cc(-c2ccc(O)cc2)c2sc(-c3ccncc3)cc12 [GSK1033723] was tested, and the “%Inh” value was 15%.
With Cc1ccc2c(-c3ccnc(Nc4ccc(C(F)(F)F)cc4)n3)cnn2n1 [GW819776] the “%Inh” value was 7%.
In the case of CN1CCN(CCNc2nc3cc(Oc4ccc(NC(=O)Nc5cc(C(F)(F)F)ccc5F)cc4)ccc3[nH]2)CC1.Cl.Cl [GW768504], the “%Inh” value is reported as 14%.
Cc1ccc(C(=O)Nc2ccc(Oc3ccc4nc(NC(=O)C5CC5)cn4c3)c(F)c2)c(=O)n1-c1ccccc1 was tested, and the “%Inh” value was 11%.
In the case of Nc1nccc(-c2ccc3c(N)n[nH]c3c2)n1 [GSK1034945], the “%Inh” value is reported as 16%.
With COc1cccc(CNC(=O)NC2CCN(c3ccnc(Nc4cc(OC)c(OC)c(OC)c4)n3)C2)c1 (stereo not drawn) [GSK1379765] the “%Inh” value was 20%.
For Cn1ccc2ncnc(Oc3ccc(NC(=O)Nc4cccc(C(F)(F)F)c4)c(Cl)c3)c21, the “%Inh” value was 66%.
CCNCC(Cc1ccccc1)NC(=O)c1cc(Br)c(-c2ccnc3[nH]ccc23)s1.Cl.Cl (stereo not drawn) [GSK1383280] was tested, and the “%Inh” value was 17%.
With Cc1cccc(-c2nc(Nc3ccncc3)c3sccc3n2)n1 [GW869641] the “%Inh” value was 16%.
